# Laboratory results published in publication PMC11006913.
# Changes are numbered by the printed parent chain.
# What was measured:
# Experiment in all cases: PBM; 200 nM protein, PBS
# Settings in all cases: dsDNA, one strand shown
# PAX4 [1] = molecular target: T1, PAX4 (Homo sapiens, UniProt O43316 9-242, R200K)
# T1 sequence: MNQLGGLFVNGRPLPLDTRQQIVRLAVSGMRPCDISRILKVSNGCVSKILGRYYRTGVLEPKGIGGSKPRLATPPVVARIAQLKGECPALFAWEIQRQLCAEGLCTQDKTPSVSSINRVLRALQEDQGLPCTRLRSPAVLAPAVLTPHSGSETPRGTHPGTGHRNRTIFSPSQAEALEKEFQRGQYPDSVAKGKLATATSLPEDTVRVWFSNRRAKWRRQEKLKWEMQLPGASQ
# PAX4 [2] = molecular target: T2, PAX4 (Homo sapiens, UniProt O43316 9-242)
# T2 sequence: T1 sequence with K192R
# ALX3 [3] = molecular target: ALX3 (Homo sapiens, UniProt O95076 139-225, N203Q)
# PAX4 [4] = molecular target: T3, PAX4 (Homo sapiens, UniProt O43316 9-242, R200Q)
# T3 sequence: T1 sequence with K192Q
# PAX4 [5] = molecular target: T4, PAX4 (Homo sapiens, UniProt O43316 9-242, F177V)
# T4 sequence: T1 sequence with F169V, K192R
# MSX2 = MSX2 (Homo sapiens, UniProt P35548 130-214)
# ALX3 [6] = molecular target: ALX3 (Homo sapiens, UniProt O95076 139-225)
# PAX4 [7] = molecular target: T5, PAX4 (Homo sapiens, UniProt O43316 9-242, F177Y)
# T5 sequence: T1 sequence with F169Y, K192R
# ALX3 [8] = molecular target: ALX3 (Homo sapiens, UniProt O95076 139-225, L168V)
# PAX4 [9] = molecular target: T6, PAX4 (Homo sapiens, UniProt O43316 9-242, R227W)
# T6 sequence: T1 sequence with K192R, R219W
# HOXA4 = HOXA4 (Homo sapiens, UniProt Q00056 201-287, W262F)
# ALX3 [10] = molecular target: ALX3 (Homo sapiens, UniProt O95076 139-225, N203S)
# VENTX [11] = molecular target: T7, VENTX (Homo sapiens, UniProt O95231 78-163, R121Q)
# T7 sequence: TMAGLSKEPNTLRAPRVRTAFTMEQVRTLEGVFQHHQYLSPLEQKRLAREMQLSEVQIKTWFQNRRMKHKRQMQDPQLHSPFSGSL
# VENTX [12] = molecular target: T8, VENTX (Homo sapiens, UniProt O95231 78-163, Y115F)
# T8 sequence: T7 sequence with Y38F, Q44R
# HOXA7 = HOXA7 (Homo sapiens, UniProt P31268 116-202)
# VAX1 = VAX1 (Homo sapiens, UniProt Q5SQQ9 86-172, T142I)
# HOXA2 [13] = molecular target: HOXA2 (Homo sapiens, UniProt O43364 129-215, R185T)
# HOXA2 [14] = molecular target: HOXA2 (Homo sapiens, UniProt O43364 129-215, R185K)
# HOXA2 [15] = molecular target: HOXA2 (Homo sapiens, UniProt O43364 129-215, Y150S)
# HOXA2 [16] = molecular target: HOXA2 (Homo sapiens, UniProt O43364 129-215)
# HOXA2 (Homo sapiens, UniProt O43364 129-215), sequence (O43364 129-215): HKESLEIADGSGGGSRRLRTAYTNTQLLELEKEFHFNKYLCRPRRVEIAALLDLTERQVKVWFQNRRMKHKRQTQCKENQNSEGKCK
# HOXA7, sequence (P31268 116-202): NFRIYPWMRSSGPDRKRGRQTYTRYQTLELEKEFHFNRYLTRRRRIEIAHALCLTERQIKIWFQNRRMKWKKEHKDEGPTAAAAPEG
# ALX3 (Homo sapiens, UniProt O95076 139-225, N203Q), sequence (O95076 139-225 N203Q): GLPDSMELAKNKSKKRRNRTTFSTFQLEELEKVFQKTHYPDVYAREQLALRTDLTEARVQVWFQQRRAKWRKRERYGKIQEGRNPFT
# ALX3 (Homo sapiens, UniProt O95076 139-225), sequence (O95076 139-225): as the sequence (O95076 139-225 N203Q) above, with Q65N counted along it
# ALX3 (Homo sapiens, UniProt O95076 139-225, L168V), sequence (O95076 139-225 L168V): as the sequence (O95076 139-225 N203Q) above, with L30V, Q65N counted along it
# HOXA4, sequence (Q00056 201-287 W262F): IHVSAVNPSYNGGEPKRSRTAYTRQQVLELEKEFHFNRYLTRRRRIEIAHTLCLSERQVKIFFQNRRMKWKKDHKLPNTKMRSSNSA
# ALX3 (Homo sapiens, UniProt O95076 139-225, N203S), sequence (O95076 139-225 N203S): as the sequence (O95076 139-225 N203Q) above, with Q65S counted along it
# MSX2, sequence (P35548 130-214): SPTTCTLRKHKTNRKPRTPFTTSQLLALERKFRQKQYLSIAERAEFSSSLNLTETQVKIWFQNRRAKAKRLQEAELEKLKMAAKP
# HOXA2 (Homo sapiens, UniProt O43364 129-215, R185T), sequence (O43364 129-215 R185T): as the sequence (O43364 129-215) above, with R57T counted along it
# HOXA2 (Homo sapiens, UniProt O43364 129-215, R185K), sequence (O43364 129-215 R185K): as the sequence (O43364 129-215) above, with R57K counted along it
# HOXA2 (Homo sapiens, UniProt O43364 129-215, Y150S), sequence (O43364 129-215 Y150S): as the sequence (O43364 129-215) above, with Y22S counted along it
# VAX1, sequence (Q5SQQ9 86-172 T142I): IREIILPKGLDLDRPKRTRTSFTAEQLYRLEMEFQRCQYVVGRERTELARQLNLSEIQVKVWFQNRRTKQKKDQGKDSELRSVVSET
sequence,measurement,setting,value
AATTAAAT,binding signal,PAX4 [1],"11.8 upbm affinity estimate (log intensity, higher = more binding, comparable within an allelic series)"
same,binding signal,PAX4 [2],"12.3 upbm affinity estimate (log intensity, higher = more binding, comparable within an allelic series)"
same,binding signal,ALX3 [3],"8.52 upbm affinity estimate (log intensity, higher = more binding, comparable within an allelic series)"
same,binding signal,PAX4 [4],"12.2 upbm affinity estimate (log intensity, higher = more binding, comparable within an allelic series)"
same,binding signal,PAX4 [5],"10.8 upbm affinity estimate (log intensity, higher = more binding, comparable within an allelic series)"
same,binding signal,MSX2,"13.6 upbm affinity estimate (log intensity, higher = more binding, comparable within an allelic series)"
same,binding signal,ALX3 [6],"12.5 upbm affinity estimate (log intensity, higher = more binding, comparable within an allelic series)"
same,binding signal,PAX4 [7],"11.3 upbm affinity estimate (log intensity, higher = more binding, comparable within an allelic series)"
same,binding signal,ALX3 [8],"10.2 upbm affinity estimate (log intensity, higher = more binding, comparable within an allelic series)"
same,binding signal,PAX4 [9],"11.1 upbm affinity estimate (log intensity, higher = more binding, comparable within an allelic series)"
same,binding signal,HOXA4,"11.4 upbm affinity estimate (log intensity, higher = more binding, comparable within an allelic series)"
same,binding signal,ALX3 [10],"8.68 upbm affinity estimate (log intensity, higher = more binding, comparable within an allelic series)"
CGATTATC,binding signal,VENTX [11],"10.6 upbm affinity estimate (log intensity, higher = more binding, comparable within an allelic series)"
same,binding signal,VENTX [12],"10.6 upbm affinity estimate (log intensity, higher = more binding, comparable within an allelic series)"
CGGGCCCG,binding signal,HOXA7,"8.8 upbm affinity estimate (log intensity, higher = more binding, comparable within an allelic series)"
same,binding signal,PAX4 [1],"9.58 upbm affinity estimate (log intensity, higher = more binding, comparable within an allelic series)"
same,binding signal,PAX4 [2],"9.62 upbm affinity estimate (log intensity, higher = more binding, comparable within an allelic series)"
same,binding signal,PAX4 [4],"9.41 upbm affinity estimate (log intensity, higher = more binding, comparable within an allelic series)"
same,binding signal,PAX4 [5],"9.21 upbm affinity estimate (log intensity, higher = more binding, comparable within an allelic series)"
same,binding signal,PAX4 [7],"9.11 upbm affinity estimate (log intensity, higher = more binding, comparable within an allelic series)"
same,binding signal,PAX4 [9],"9.33 upbm affinity estimate (log intensity, higher = more binding, comparable within an allelic series)"
CCGTAGGC,binding signal,HOXA7,"8.48 upbm affinity estimate (log intensity, higher = more binding, comparable within an allelic series)"
GCCAGCGA,binding signal,VENTX [11],"8.16 upbm affinity estimate (log intensity, higher = more binding, comparable within an allelic series)"
same,binding signal,VENTX [12],"8.18 upbm affinity estimate (log intensity, higher = more binding, comparable within an allelic series)"
GCCCCCCA,binding signal,HOXA4,"9.58 upbm affinity estimate (log intensity, higher = more binding, comparable within an allelic series)"
CCAGCGCA,binding signal,MSX2,"9.44 upbm affinity estimate (log intensity, higher = more binding, comparable within an allelic series)"
same,binding signal,VAX1,"7.16 upbm affinity estimate (log intensity, higher = more binding, comparable within an allelic series)"
CAGCCAGG,binding signal,VENTX [11],"8.2 upbm affinity estimate (log intensity, higher = more binding, comparable within an allelic series)"
same,binding signal,VENTX [12],"8.16 upbm affinity estimate (log intensity, higher = more binding, comparable within an allelic series)"
GAGCTGGC,binding signal,HOXA7,"8.29 upbm affinity estimate (log intensity, higher = more binding, comparable within an allelic series)"
GCAGGCGC,binding signal,HOXA2 [13],"6.79 upbm affinity estimate (log intensity, higher = more binding, comparable within an allelic series)"
same,binding signal,HOXA2 [14],"10 upbm affinity estimate (log intensity, higher = more binding, comparable within an allelic series)"
same,binding signal,HOXA2 [15],"10.3 upbm affinity estimate (log intensity, higher = more binding, comparable within an allelic series)"
same,binding signal,HOXA4,"9.73 upbm affinity estimate (log intensity, higher = more binding, comparable within an allelic series)"
same,binding signal,HOXA2 [16],"6.79 upbm affinity estimate (log intensity, higher = more binding, comparable within an allelic series)"
TCCCCCCA,binding signal,HOXA2 [13],"7.32 upbm affinity estimate (log intensity, higher = more binding, comparable within an allelic series)"
same,binding signal,HOXA2 [14],"10.4 upbm affinity estimate (log intensity, higher = more binding, comparable within an allelic series)"
same,binding signal,HOXA2 [15],"10.2 upbm affinity estimate (log intensity, higher = more binding, comparable within an allelic series)"
same,binding signal,HOXA4,"9.56 upbm affinity estimate (log intensity, higher = more binding, comparable within an allelic series)"
same,binding signal,HOXA2 [16],"7.41 upbm affinity estimate (log intensity, higher = more binding, comparable within an allelic series)"
CCTAGCTC,binding signal,VENTX [11],"8.35 upbm affinity estimate (log intensity, higher = more binding, comparable within an allelic series)"
same,binding signal,HOXA7,"8.59 upbm affinity estimate (log intensity, higher = more binding, comparable within an allelic series)"
same,binding signal,VENTX [12],"8.28 upbm affinity estimate (log intensity, higher = more binding, comparable within an allelic series)"
same,binding signal,HOXA4,"9.87 upbm affinity estimate (log intensity, higher = more binding, comparable within an allelic series)"
CCGAGACC,binding signal,ALX3 [3],"7.75 upbm affinity estimate (log intensity, higher = more binding, comparable within an allelic series)"
same,binding signal,ALX3 [6],"7.48 upbm affinity estimate (log intensity, higher = more binding, comparable within an allelic series)"
same,binding signal,ALX3 [8],"7.74 upbm affinity estimate (log intensity, higher = more binding, comparable within an allelic series)"
same,binding signal,HOXA4,"9.94 upbm affinity estimate (log intensity, higher = more binding, comparable within an allelic series)"
same,binding signal,ALX3 [10],"7.73 upbm affinity estimate (log intensity, higher = more binding, comparable within an allelic series)"
CCGAGCCG,binding signal,HOXA7,"8.34 upbm affinity estimate (log intensity, higher = more binding, comparable within an allelic series)"
same,binding signal,ALX3 [3],"7.62 upbm affinity estimate (log intensity, higher = more binding, comparable within an allelic series)"
same,binding signal,ALX3 [6],"7.46 upbm affinity estimate (log intensity, higher = more binding, comparable within an allelic series)"
same,binding signal,ALX3 [8],"7.69 upbm affinity estimate (log intensity, higher = more binding, comparable within an allelic series)"
same,binding signal,ALX3 [10],"7.67 upbm affinity estimate (log intensity, higher = more binding, comparable within an allelic series)"
AGGGTCCC,binding signal,HOXA4,"9.78 upbm affinity estimate (log intensity, higher = more binding, comparable within an allelic series)"
AGAGCGCG,binding signal,PAX4 [1],"9.35 upbm affinity estimate (log intensity, higher = more binding, comparable within an allelic series)"
same,binding signal,PAX4 [2],"9.24 upbm affinity estimate (log intensity, higher = more binding, comparable within an allelic series)"
same,binding signal,PAX4 [4],"9.35 upbm affinity estimate (log intensity, higher = more binding, comparable within an allelic series)"
same,binding signal,PAX4 [5],"9.32 upbm affinity estimate (log intensity, higher = more binding, comparable within an allelic series)"
same,binding signal,PAX4 [7],"9.31 upbm affinity estimate (log intensity, higher = more binding, comparable within an allelic series)"
same,binding signal,PAX4 [9],"9.39 upbm affinity estimate (log intensity, higher = more binding, comparable within an allelic series)"
